The record followed here is PubChem BioAssay.

The nature of assay [1]: optical density shifts of acrAB sulA E. coli – strain DRC41, OD650, 48 h, E. coli filamentation inducer project, primary screen (AID 1152).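 Further: E. coli MC1000 strain DRC41 lacking acrAB efflux pump and sulA.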 To be noted: higher = more signal, called active from +8 up or from −8 down.
Assay [2] in a line: probe aLefty1 binding on compound microarray – biochemical, small-molecule microarray, 635/667 nm fluorescence, primary screen (AID 1153).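 Further: score merges spot fluorescence with signal-to-noise ratio from the scanned slide images.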 To be noted: higher = more signal.
Assay [3] can be described thus: plasmodial surface anion channel blockers, osmotic lysis – cell-based, P. falciparum Indochina, OD700, 1 h, primary screen (AID 1154). To be noted: P. falciparum Indochina infected RBC osmotic lysis, higher = more signal, called active from +8 up or from −8 down.
Assay [4] can be described thus: plasmodial surface anion channel blockers, osmotic lysis – cell-based, P. falciparum Indochina, OD700, 2 h, primary screen (AID 1155).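 Further: lysis reports solute entry through the parasite surface anion channel PSAC.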 To be noted: P. falciparum Indochina infected erythrocytes, higher = more signal, called active from +8 up or from −8 down.
The nature of assay [5]: changes in parasitized red cell lysis, either direction – P. falciparum Indochina, OD700, 3 h, PSAC antagonist project, primary screen (AID 1156). To be noted: P. falciparum-infected erythrocytes, osmotic lysis, higher = more signal, called active from +8 up or from −8 down.
A short description of assay [6]: plasmodial surface anion channel blockers, osmotic lysis – cell-based, P. falciparum Indochina, OD700, 18 h, primary screen (AID 1157). To be noted: P. falciparum Indochina infected erythrocytes, osmotic lysis OD700, 18 h; higher = more signal, called active from +8 up or from −8 down.
A short description of assay [7]: S6 kinase pathway phospho-S6 level changes – cell-based, A549, cytoblot, luminescence, serum-stimulated, primary screen (AID 1158).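 Further: serum-stimulated A549 lung adenocarcinoma cells; signal is phosphorylated S6 detected by cytoblot immunostaining with HRP secondary.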 To be noted: 5 h, higher = more signal.
The target of assay [8] is NADPH oxidase 2 (Homo sapiens) (UniProt P04839). The assay is described as follows: compounds shifting NOX2 Amplex Red fluorescence – cell-based, HEK293-NOX2, PMA-stimulated, NOX inhibitor project, primary screen (AID 1159). Further: test concentration not given here. To be noted: 45 min, higher = more signal, called active from +8 up or from −8 down.
Chain of NADPH oxidase 2 (Homo sapiens) (P04839 whole entry, looked up): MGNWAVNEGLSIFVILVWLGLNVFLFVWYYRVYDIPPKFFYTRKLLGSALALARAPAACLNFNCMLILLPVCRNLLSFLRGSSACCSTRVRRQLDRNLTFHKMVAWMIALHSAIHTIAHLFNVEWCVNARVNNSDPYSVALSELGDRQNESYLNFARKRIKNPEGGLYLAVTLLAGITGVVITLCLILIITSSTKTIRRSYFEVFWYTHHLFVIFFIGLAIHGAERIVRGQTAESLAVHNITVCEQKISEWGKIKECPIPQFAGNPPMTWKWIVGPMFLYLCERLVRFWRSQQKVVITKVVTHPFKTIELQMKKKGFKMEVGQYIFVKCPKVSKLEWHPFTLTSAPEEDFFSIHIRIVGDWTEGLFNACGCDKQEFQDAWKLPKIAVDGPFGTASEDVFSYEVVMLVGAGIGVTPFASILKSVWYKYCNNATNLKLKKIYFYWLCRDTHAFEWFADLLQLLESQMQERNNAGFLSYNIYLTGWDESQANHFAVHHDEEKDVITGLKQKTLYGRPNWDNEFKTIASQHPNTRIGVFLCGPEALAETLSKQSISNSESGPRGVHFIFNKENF
The target of assay [9] is NADPH oxidase 4 (Homo sapiens) (UniProt Q9NPH5). Put plainly: compounds shifting NOX4 Amplex Red fluorescence – cell-based, HEK293-NOX4, tetracycline-induced, NOX inhibitor project, primary screen (AID 1160). To be noted: HEK293-NOX4, Amplex Red H2O2 fluorescence, 45 min; higher = more signal, called active from +8 up or from −8 down.
Chain of NADPH oxidase 4 (Homo sapiens) (Q9NPH5 whole entry, looked up): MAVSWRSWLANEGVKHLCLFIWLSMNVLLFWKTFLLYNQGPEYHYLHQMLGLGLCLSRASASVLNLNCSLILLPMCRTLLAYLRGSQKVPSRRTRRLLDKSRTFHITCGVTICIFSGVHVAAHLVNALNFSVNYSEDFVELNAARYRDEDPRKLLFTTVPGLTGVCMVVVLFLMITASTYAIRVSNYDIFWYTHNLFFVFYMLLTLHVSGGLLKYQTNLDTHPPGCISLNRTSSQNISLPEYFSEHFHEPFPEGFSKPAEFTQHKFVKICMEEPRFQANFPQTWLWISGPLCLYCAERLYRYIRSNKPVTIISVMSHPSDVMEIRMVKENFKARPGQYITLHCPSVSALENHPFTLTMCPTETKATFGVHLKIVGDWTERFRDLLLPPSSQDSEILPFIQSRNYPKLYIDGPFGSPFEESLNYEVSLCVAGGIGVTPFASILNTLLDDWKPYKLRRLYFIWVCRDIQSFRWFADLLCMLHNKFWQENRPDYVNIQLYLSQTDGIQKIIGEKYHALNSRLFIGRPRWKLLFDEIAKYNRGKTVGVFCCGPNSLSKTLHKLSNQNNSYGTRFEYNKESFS
Assay [10] addresses NADPH oxidase 5 (Homo sapiens) (UniProt Q96PH1). The assay is described as follows: compounds shifting NOX5 Amplex Red fluorescence – cell-based, HEK293-NOX5, NOX inhibitor project, primary screen (AID 1161). To be noted: HEK293-NOX5, ionomycin, 45 min, higher = more signal.

Each structure is given as a SMILES string. Active and inactive are the calls of the source.

Chain of NADPH oxidase 5 (Homo sapiens) (Q96PH1 whole entry, looked up): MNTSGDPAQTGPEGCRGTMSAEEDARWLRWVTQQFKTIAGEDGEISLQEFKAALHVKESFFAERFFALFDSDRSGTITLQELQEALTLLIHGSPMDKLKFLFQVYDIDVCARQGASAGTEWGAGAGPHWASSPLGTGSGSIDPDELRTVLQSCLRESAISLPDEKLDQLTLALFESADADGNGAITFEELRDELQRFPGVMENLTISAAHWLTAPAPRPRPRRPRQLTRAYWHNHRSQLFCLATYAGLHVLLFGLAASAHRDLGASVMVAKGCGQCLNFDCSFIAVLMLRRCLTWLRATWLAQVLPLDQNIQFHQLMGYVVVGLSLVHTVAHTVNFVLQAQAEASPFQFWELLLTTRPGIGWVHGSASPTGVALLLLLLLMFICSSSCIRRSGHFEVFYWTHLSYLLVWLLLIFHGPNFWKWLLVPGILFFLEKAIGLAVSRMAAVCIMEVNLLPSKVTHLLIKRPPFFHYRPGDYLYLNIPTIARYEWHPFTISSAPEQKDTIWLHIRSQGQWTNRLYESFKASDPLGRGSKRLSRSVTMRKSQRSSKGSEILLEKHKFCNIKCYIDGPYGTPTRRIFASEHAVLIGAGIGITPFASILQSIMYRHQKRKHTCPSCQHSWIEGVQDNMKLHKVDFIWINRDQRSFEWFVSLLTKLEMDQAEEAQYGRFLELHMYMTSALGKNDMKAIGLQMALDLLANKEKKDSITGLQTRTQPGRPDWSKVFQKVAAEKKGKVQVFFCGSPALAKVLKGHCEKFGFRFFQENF

In the case of `COC(=O)[C@@]1(Cc2ccc(OC)cc2)[C@H]2c3cc(C(=O)N4CCCC4)n(Cc4c(-c5ccccc5)noc4C)c3C[C@H]2CN1C(=O)c1ccccc1`, the z-score is -0.615 (inactive) in assay [1]; 5.34 (inactive) in [3]; 1.25 (inactive) in assay [4]; -0.749 (inactive) in [5]; 1.5 (inactive) in assay [6]; 0.406 in assay [7]. The z-score in [8] was 0.428 (inactive); in [9] it was 0.486 (inactive); in [10] it was 2.59. Further, the composite z-score in assay [2] amounted to 0.956.
As for `COc1ccc([Si](C)(C)[C@@H]2[C@@H](CCO)O[C@]3(C(=O)N(Cc4ccc(N5CCCCC5=O)cc4)c4ccccc43)[C@H]2C)cc1`, the z-score was 0.968 (inactive) in assay [1]; 26 (active) in assay [3]; 21.8 (active) in assay [4]; 0.892 (inactive) in [5]; 2.63 (inactive) in [6]; 0.703 in [7]. For the same compound, the z-score in assay [8] was 0.381 (inactive); in assay [9], 0.706 (inactive); in assay [10], 2.1. The compound further registered a composite z-score in [2] of 0.145.
Consider `CCCNC(=O)[C@@]1(c2ccc([N+](=O)[O-])cc2)CC(=O)N(C2CCCCC2)[C@@H]1c1ccc(CO)cc1`, for which the z-score is 0.774 (inactive) in assay [1]; 2.1 (inactive) in assay [3]; 1.01 (inactive) in assay [4]; 1.21 (inactive) in assay [5]; 0.988 (inactive) in assay [6]; -0.002 in [7]. Besides, the z-score was 0.325 (inactive) in assay [8], 0.901 (inactive) in assay [9] and 0.877 in assay [10]. The composite z-score in assay [2] came out at 0.062.
`O=C1N(Cc2ccccc2)c2ccccc2[C@@H]2OC(c3ccc(OCCCO)cc3)=N[C@]12Cc1ccccc1`: the z-score in assay [1] is 0.65 (inactive); in assay [3], 29.4 (active); in assay [4] it was 26.1 (active); in assay [5], 4.66 (inactive); in assay [6], 2.38 (inactive); in assay [7] it was 0.724. The values for the z-score in [8], in [9] and in [10] were -1.08 (inactive), -0.653 (inactive) and -2.11, respectively. Besides, the composite z-score in assay [2] is -0.0896.
Consider `C=C[C@@H](OC)[C@H](OC(=O)Nc1ccc(SC)cc1)c1ccc(O)c(F)c1`, for which the z-score in [1] is -1.51 (inactive); in assay [3], 24.7 (active); in [4], 7.57 (inactive); in [5], 2.98 (inactive); in [6] it was 1.31 (inactive); in assay [7], -0.618. For the same compound, the z-score was -2.6 (inactive) in [8], -2.4 (inactive) in assay [9] and -1.26 in [10]. For the same compound, in assay [2], the composite z-score was 0.44.
With `CCCC[C@@H](O)C1=C(COc2ccccc2)C[C@H]2C(=O)N(C)C(=O)[C@H]2[C@H]1CO`, the z-score in assay [1] is 2.41 (inactive); in assay [3] it was 4.68 (inactive); in assay [4], -0.35 (inactive); in assay [5], 0.241 (inactive); in assay [6], -1.53 (inactive); in [7], 1.56. Besides, the results for the z-score in assay [8], in assay [9] and in assay [10] were -0.69 (inactive), 0.449 (inactive) and 0.187, respectively. In [2], the composite z-score is -0.274.
For the compound `CCCC[C@@H]1C[C@H]1[C@@H](NC(=O)c1cccs1)c1ccc(C(F)(F)F)cc1`, the z-score in assay [1] was -2.61 (inactive); in [3], 1.5 (inactive); in assay [4] it was 0.987 (inactive); in assay [5], 0.247 (inactive); in [6], 0.592 (inactive); in assay [7], -0.79. Also, the z-score was -0.934 (inactive) in [8], -2.08 (inactive) in [9] and -0.948 in assay [10]. In assay [2], this compound had a composite z-score of 0.101.
For the compound `CC1=C([C@H](O)CCc2ccccc2)[C@H](CO)[C@@H]2C(=O)N(C)C(=O)[C@@H]2C1`, the z-score in assay [1] is 1.13 (inactive); in [3], 4.81 (inactive); in assay [4], 0.403 (inactive); in [5] it was -0.0722 (inactive); in assay [6] it was -0.0393 (inactive); in assay [7] it was -0.167. Also, the z-score in [8] is -1.36 (inactive); in assay [9] it was 0.412 (inactive); in assay [10], 0.0196. This compound also showed a composite z-score in assay [2] of 0.184.
In the case of `[N-]=[N+]=Nc1ccccc1[C@H]1OC(c2ccc(OCCCO)cc2)=N[C@@]1(CCS(=O)(=O)c1ccccc1)C(=O)NCCN1CCOCC1`, the z-score was -0.0631 (inactive) in [1]; 28.9 (active) in assay [3]; 25.6 (active) in assay [4]; 0.931 (inactive) in assay [5]; 1.8 (inactive) in [6]; 0.468 in [7]. Further, the z-score in assay [8] was -2.18 (inactive); in [9], -0.233 (inactive); in assay [10], -1.47. For the same compound, the composite z-score in assay [2] is 0.458.
Take `O=C1NC(=O)C2C1C=CC(C(O)CCc1ccccc1)N2Nc1ccc(Cl)cc1Cl` (stereo not given): the z-score is -1.34 (inactive) in [1]; 2.28 (inactive) in [3]; 1.31 (inactive) in assay [4]; 0.0675 (inactive) in [5]; 1.05 (inactive) in assay [6]; -1.01 in assay [7]. In addition, the results for the z-score in [8], in assay [9] and in assay [10] were -0.22 (inactive), -5.55 (inactive) and -0.709, respectively. Further, in [2], the composite z-score is -0.0162.
In the case of `CN1C(=O)C2C=CC(C(O)c3cccc4ccccc34)N(N3CCCCC3)C2C1=O` (stereo not given), the z-score was -1.57 (inactive) in [1]; 0.669 (inactive) in assay [3]; 0.958 (inactive) in [4]; -0.284 (inactive) in [5]; 0.878 (inactive) in assay [6]; -1.32 in assay [7]. Also, the z-score was -0.671 (inactive) in assay [8], -1.97 (inactive) in assay [9] and -0.766 in assay [10]. This compound displayed a composite z-score in assay [2] of -0.0798.
For `COC(=O)[C@@]1(Cc2ccccc2)[C@H]2c3cc(C(=O)N(C)C)n(Cc4c(CO)[nH]cc(C)c4=O)c3C[C@H]2CN1C(=O)c1ccccc1`, the z-score in assay [1] was -1.16 (inactive); in [3], 0.758 (inactive); in assay [4] it was -0.16 (inactive); in [5], 0.338 (inactive); in assay [6], 0.248 (inactive); in assay [7], -0.482. For the same compound, the values for the z-score in [8], in assay [9] and in assay [10] were 0.495 (inactive), 0.334 (inactive) and -1.91, respectively. The same compound returned a composite z-score in [2] of 0.0004.
